The source of these data is PubChem BioAssay (EPA / NIEHS).

Read-out in test [1]: Tissue Factor, F3 (gene 2152)
As to the kind of experiment: BSK_CASM3C_TissueFactor: BioMAP Diversity Plus: CASM3C Assay for Tissue Factor Biomarker Activity (AID 2283052).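 Also: cell surface tissue factor protein level read by ELISA.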 The settings on record: primary human coronary artery smooth muscle cells; actives raise or lower the signal.

Read-out in test [2]: Interferon-gamma inducible Protein 10 (IP10), CXCL10 (gene 3627)
Nature of the test: BSK_hDFCGF_IP10: BioMAP Diversity Plus: hDFCGF Assay for Interferon-gamma inducible Protein 10 (IP10) Biomarker Activity (AID 2283053). The settings on record: primary human foreskin fibroblasts; actives raise or lower the signal. In outline:
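Primary human foreskin fibroblasts exposed to chemicals for 24 h. IP-10 measured by ELISA; changes fitted bidirectionally against DMSO baseline.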

Read-out in test [3]: Urokinase-type plasminogen activator receptor (uPAR), PLAUR (gene 5329)
As to the kind of experiment: BSK_CASM3C_uPAR: BioMAP Diversity Plus: CASM3C Assay for Urokinase-type plasminogen activator receptor (uPAR) Biomarker Activity (AID 2283054).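 Also: cell-surface uPAR protein level quantified by ELISA.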 Conditions: primary human coronary artery smooth muscle cells; actives raise or lower the signal.

Read-out in test [4]: Vascular cell adhesion molecule 1 (VCAM1), VCAM1 (gene 7412)
As to the kind of experiment: BSK_CASM3C_VCAM1: BioMAP Diversity Plus: CASM3C Assay for Vascular cell adhesion molecule 1 (VCAM1) Biomarker Activity (AID 2283055).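 Also: VCAM-1 protein level quantified by ELISA on the cells.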 Conditions: primary human coronary artery smooth muscle cells; actives raise or lower the signal.

Read-out in test [5]: Collagen III, COL3A1 (gene 1281)
As to the kind of experiment: BSK_hDFCGF_CollagenIII: BioMAP Diversity Plus: hDFCGF Assay for Collagen III Biomarker Activity (AID 2283056). The settings on record: primary human foreskin fibroblasts; actives raise or lower the signal. In outline:
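hDFCGF primary human dermal fibroblasts; 24 h chemical exposure; collagen III by ELISA; bidirectional curve fit vs DMSO baseline (gain or loss of signal).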

Read-out in test [6]: Epidermal growth factor receptor (EGFR), EGFR (gene 1956)
Nature of the test: BSK_hDFCGF_EGFR: BioMAP Diversity Plus: hDFCGF Assay for Epidermal growth factor receptor (EGFR) Biomarker Activity (AID 2283057). The settings on record: primary human foreskin fibroblasts; actives raise or lower the signal. The method in brief: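 Primary human foreskin fibroblasts (hDFCGF system), sampled 24 h after dosing; EGFR quantified by ELISA. Bidirectional fit relative to DMSO baseline; SRB total-protein staining in parallel cultures for cytotoxicity.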

Read-out in test [7]: Interleukin-8 (IL8), CXCL8 (gene 3576)
As to the kind of experiment: BSK_hDFCGF_IL8: BioMAP Diversity Plus: hDFCGF Assay for Interleukin-8 (IL8) Biomarker Activity (AID 2283058). The settings on record: primary human foreskin fibroblasts; actives raise or lower the signal. In outline: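 ELISA read-out of IL-8 from primary human foreskin fibroblast cultures taken 24 h after dosing; values are bidirectional fits relative to DMSO vehicle.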

A short description of test [8]: BSK_hDFCGF_Proliferation: Cell Proliferation Assessment in the BioMAP Diversity Plus: hDFCGF Assay (AID 2283059).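 Also: curves fitted for both rise and fall of signal versus DMSO baseline.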 Conditions: primary human foreskin fibroblasts. In outline:
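Sub-confluent human foreskin fibroblast cultures receive test chemical […]. Relative cell number is quantified by sulforhodamine B staining (0.1%, after 10% TCA fixation) at 560 nm, with bidirectional fitting referenced to DMSO.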

Read-out in test [9]: Macrophage colony-stimulating factor (MCSF), CSF1 (gene 1435)
Nature of the test: BSK_hDFCGF_MCSF: BioMAP Diversity Plus: hDFCGF Assay for Macrophage colony-stimulating factor (MCSF) Biomarker Activity (AID 2283060). Conditions: primary human foreskin fibroblasts; actives raise or lower the signal. The method in brief: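 ELISA read-out of M-CSF in human dermal foreskin fibroblast cultures, 24 h after chemical dosing; gain or loss of signal fitted bidirectionally relative to DMSO baseline.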

Test [10] in a line: BSK_hDFCGF_SRB: Viability Assessment in the BioMAP Diversity Plus: hDFCGF Assay (AID 2283061).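 Also: cells exposed to compound for 24 h before the read.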 The settings on record: primary human foreskin fibroblasts. The method in brief: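 Primary human foreskin fibroblasts; 24 h post-dose; fixed 10% TCA, stained 0.1% SRB, A560 read; total protein as overt cytotoxicity measure; curves fit bidirectionally vs DMSO control.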
Read-out in test [11]: TIMP metallopeptidase inhibitor 1 (TIMP1), TIMP1 (gene 7076)
As to the kind of experiment: BSK_hDFCGF_TIMP1: BioMAP Diversity Plus: hDFCGF Assay for TIMP metallopeptidase inhibitor 1 (TIMP1) Biomarker Activity (AID 2283062). The settings on record: primary human foreskin fibroblasts; actives raise or lower the signal. In outline: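 ELISA readout of TIMP-1 from human dermal foreskin fibroblast cultures 24 h post-dosing. Curves were fitted in both directions against DMSO baseline, with SRB total-protein staining in parallel cultures as a cytotoxicity check.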

Read-out in test [12]: Monokine induced gamma interferon (MIG), CXCL9 (gene 4283)
As to the kind of experiment: BSK_hDFCGF_MIG: BioMAP Diversity Plus: hDFCGF Assay for Monokine induced gamma interferon (MIG) Biomarker Activity (AID 2283063). Conditions: primary human foreskin fibroblasts; actives raise or lower the signal. The method in brief: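 Fibroblasts (human foreskin, primary) dosed, 24 h, MIG by ELISA; fit bidirectional vs DMSO.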

Read-out in test [13]: Matrix Metallopeptidase 1 (MMP1), MMP1 (gene 4312)
As to the kind of experiment: BSK_hDFCGF_MMP1: BioMAP Diversity Plus: hDFCGF Assay for Matrix Metallopeptidase 1 (MMP1) Biomarker Activity (AID 2283064). Conditions: primary human foreskin fibroblasts; actives raise or lower the signal. The method in brief: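 Primary human foreskin fibroblasts in the hDFCGF system were dosed with test chemical, and MMP1 was measured by ELISA 24 h later. Values come from bidirectional curve fitting against the DMSO baseline.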

Read-out in test [14]: Vascular cell adhesion molecule 1 (VCAM1), VCAM1 (gene 7412)
Nature of the test: BSK_hDFCGF_VCAM1: BioMAP Diversity Plus: hDFCGF Assay for Vascular cell adhesion molecule 1 (VCAM1) Biomarker Activity (AID 2283065).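 As to AC50: VCAM-1 protein level quantified by ELISA after 24 h chemical exposure.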 Conditions: primary human foreskin fibroblasts; actives raise or lower the signal. The method in brief: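 ELISA read-out of VCAM-1 on human skin fibroblasts, 24 h post-dose; gain or loss of signal fitted bidirectionally against DMSO baseline.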

Read-out in test [15]: Plasminogen activator inhibitor-1 (PAI1), SERPINE1 (gene 5054)
Nature of the test: BSK_hDFCGF_PAI1: BioMAP Diversity Plus: hDFCGF Assay for Plasminogen activator inhibitor-1 (PAI1) Biomarker Activity (AID 2283066). The settings on record: primary human foreskin fibroblasts; actives raise or lower the signal. The method in brief: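 Human foreskin fibroblast primary cells, 24 h chemical exposure; PAI-1 measured by ELISA. Bidirectional fitting relative to DMSO; parallel cultures stained with SRB for total protein to flag overt cytotoxicity.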

Read-out in test [16]: Intercellular Adhesion Molecule 1 (ICAM1), ICAM1 (gene 3383)
Nature of the test: BSK_KF3CT_ICAM1: BioMAP Diversity Plus: KF3CT Assay for Intercellular Adhesion Molecule 1 (ICAM1) Biomarker Activity (AID 2283067). The settings on record: primary human keratinocytes with fibroblasts; actives raise or lower the signal. The method in brief: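 ELISA readout of ICAM-1; KF3CT human skin co-culture (keratinocytes + foreskin fibroblasts), 24 h post-dose; gain/loss fit vs DMSO baseline.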

Read-out in test [17]: Interferon-gamma inducible Protein 10 (IP10), CXCL10 (gene 3627)
As to the kind of experiment: BSK_KF3CT_IP10: BioMAP Diversity Plus: KF3CT Assay for Interferon-gamma inducible Protein 10 (IP10) Biomarker Activity (AID 2283068). Conditions: primary human keratinocytes with fibroblasts; actives raise or lower the signal. In outline:
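ELISA read-out of IP-10 after 24 h chemical dosing of human skin primary co-culture (keratinocytes, foreskin fibroblasts). Gain or loss of signal relative to DMSO, bidirectional curve fit.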

Test [18] is described as follows: BSK_KF3CT_SRB: Viability Assessment in the BioMAP Diversity Plus: KF3CT Assay (AID 2283069).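 Also: total protein by sulforhodamine B staining as a cytotoxicity measure; read 24 h after compound addition.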 The settings on record: primary human keratinocytes with fibroblasts. In outline: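 Human primary keratinocyte plus foreskin fibroblast co-culture exposed to chemicals for 24 h. Total protein measured by 0.1% sulforhodamine B staining after 10% TCA fixation, read at 560 nm; bidirectional fitting versus DMSO baseline.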

Read-out in test [19]: Interleukin-1 alpha (IL1a), IL1A (gene 3552)
As to the kind of experiment: BSK_KF3CT_IL1a: BioMAP Diversity Plus: KF3CT Assay for Interleukin-1 alpha (IL1a) Biomarker Activity (AID 2283070). Conditions: primary human keratinocytes with fibroblasts; actives raise or lower the signal. The method in brief:
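Human keratinocyte plus foreskin fibroblast primary co-culture, sampled 24 h after chemical dosing. IL-1a measured by ELISA; responses fitted bidirectionally against DMSO baseline (negative control), so gain or loss of signal both count.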

Read-out in test [20]: TIMP metallopeptidase inhibitor 2 (TIMP2), TIMP2 (gene 7077)
Nature of the test: BSK_KF3CT_TIMP2: BioMAP Diversity Plus: KF3CT Assay for TIMP metallopeptidase inhibitor 2 (TIMP2) Biomarker Activity (AID 2283071). The settings on record: primary human keratinocytes with fibroblasts; actives raise or lower the signal. The method in brief:
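Co-culture of human primary keratinocytes and foreskin fibroblasts, measured 24 h after chemical dosing. TIMP-2 quantified by ELISA and fitted in both directions relative to DMSO. Cytotoxicity checked in parallel cultures by SRB total-protein staining.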

Activity calls are given as the source filed them. The calls were made as follows: active = hit-call score of the fitted dose curve at least 0.9, where 1 is the maximum; inactive = score below 0.9.

As for `CCCOC(=O)NCCCN(C)C`, the result in [1], in [2], in test [3], in test [4], in test [5] and in test [6] was inactive. Further, the outcome in test [7], in test [8], in test [9], in [10], in [11] and in test [12] was inactive. Moreover, the outcome in test [13], in test [14], in test [15], in test [16], in test [17] and in test [18] was inactive. In addition, the result in test [19] and in test [20] was inactive.
One may read the AC50 as the concentration at which the activity in the assay is half-maximal. As for `C#CCOC(=O)[C@@H](C)Oc1ccc(Oc2ncc(Cl)cc2F)cc1`, the outcome in test [1], in test [2], in test [3], in [4], in test [5] and in [6] was inactive. Moreover, the result in [7], in [9], in [10], in test [11], in test [12] and in [13] was inactive. The outcome in test [14], in test [15], in [16], in [17], in test [18] and in test [19] was inactive. Further, in test [20], the result was inactive. Besides, the AC50 in [8] is 14.9 µM (active).
On to `CCCOC(=O)c1ccc(C(=O)OCCC)nc1`, for which the result in test [1], in test [2], in [3], in test [4], in test [5] and in test [6] was inactive. Further, the result in test [7], in test [8], in [9], in test [10], in [11] and in [12] was inactive. Besides, the result in [13], in test [14], in test [15], in test [16], in [17] and in test [18] was inactive. The result in [19] was inactive.
With `CC(C)(C)[C@@H](O)[C@@H](Cc1ccc(Cl)cc1)n1cncn1`, the result in test [1], in test [2], in test [3], in test [4], in [5] and in test [6] was inactive. The result in test [7], in test [8], in test [9], in test [10], in test [11] and in test [12] was inactive. Moreover, the outcome in test [14], in test [15], in test [16], in test [17], in [18] and in test [19] was inactive. Further, the result in test [20] was inactive. The AC50 in [13] is 1.42 µM (active).
Take `CCC(C)OC(=O)N1CCCCC1CCO` (stereo not drawn): the result in test [1], in test [2], in test [3], in [4], in [5] and in [6] was inactive. Also, the outcome in test [7], in test [8], in test [9], in test [10], in test [11] and in test [12] was inactive. For the same compound, the outcome in test [13], in [14], in test [15], in test [16], in test [17] and in [18] was inactive. Also, the result in test [19] and in test [20] was inactive.
Take `Cc1nn(C)c(Oc2ccccc2)c1C=NOCc1ccc(C(=O)OC(C)(C)C)cc1`: the outcome in test [1], in test [3], in [4], in test [7], in test [11] and in test [12] was inactive. Further, the result in test [16], in test [18] and in test [19] was inactive. For the same compound, the AC50 was 27.9 µM (active) in test [2]; 4.21 µM (active) in test [5]; 3.95 µM (active) in test [6]; 6.94 µM (active) in test [8]; 18.8 µM (active) in test [9]; 15.4 µM (active) in test [10]. For the same compound, the AC50 in test [13] is 34.5 µM (active); in test [14] it was 13.9 µM (active); in test [15], 24.2 µM (active); in [17], 13 µM (active).
